Among the test systems are T-47D breast; BT-549 breast; MDA-MB-435 melanoma; SW-620 colon; MCF7 breast; HCT-116 colon; HCC-2998 colon; KM12 colon.
What all share (test): NCI-60 one-dose screen, 48 h (100 = growth as untreated, 0 = no growth, -100 = all killed)
Holding throughout (details): 10 µM unless noted

The panel holds about 83,000 compounds, 20% with a hit somewhere; the sample as a whole holds those more often.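 Cells were grown in 96-well plates and exposed to the test compound at a single concentration for 48 hours; results are reported as percent growth, with values below 10 considered active.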 Unmarked numbers belong to inactive results. Active and inactive are the calls of the source.

In the case of `COc1ccc(-c2nnc(SCC(=O)Nc3ccc(C(=O)/C=C/c4ccc(OC)c(OC)c4)cc3)o2)cc1`, the growth with T-47D breast is 75%; with BT-549 breast, 113%; in the assay with MDA-MB-435 melanoma it was 94.2%; in the assay with SW-620 colon it was 92.7%; in the assay on MCF7 breast, 51.6%; with HCT-116 colon it was 77.8%. The values for the growth with HCC-2998 colon and with KM12 colon were 102% and 84.5%, respectively.
Consider `NS(=O)(=O)c1ccc(-n2nc(-c3ccc(Cl)cc3)ccc2=O)cc1`, for which the growth was 95.2% in the assay on T-47D breast; 92.9% in the assay on BT-549 breast; 43.5% in the assay with MDA-MB-435 melanoma; 93.1% with SW-620 colon; 86.2% with MCF7 breast; 99.6% in the assay on HCT-116 colon. Also, the growth in the assay with HCC-2998 colon was 102%; in the assay with KM12 colon it was 69.7%.
With `CC1(C)N=C(N)N=C(N)N1c1ccc(OCC(=O)Nc2ccccc2)c(Cl)c1`, the growth is 70% in the assay with T-47D breast; 40.6% with BT-549 breast; 25.2% in the assay with MDA-MB-435 melanoma; 33% with SW-620 colon; 28.4% in the assay with MCF7 breast; 19.2% in the assay with HCT-116 colon. Further, the growth with HCC-2998 colon was 29.5%; with KM12 colon it was 18.1%.
In the case of `O=C(Nc1ccc(-n2ccc3c(NC(=O)c4ccccc4)nccc32)cc1)Nc1ccc(Cl)c(Cl)c1`, the growth is 20.7% in the assay with T-47D breast; 40.3% with BT-549 breast; -58.9% (active) in the assay with MDA-MB-435 melanoma; -64.6% (active) in the assay with SW-620 colon; -91.9% (active) with MCF7 breast; -94.5% (active) with HCT-116 colon. The growth in the assay on HCC-2998 colon is -57.6% (active); in the assay with KM12 colon, -49.1% (active).
Take `COc1cc(/C=C/C(=O)N2CCC=CC2=O)cc(OC)c1OC`: the growth was 25.6% with T-47D breast; 58.3% with BT-549 breast; 57.2% in the assay with MDA-MB-435 melanoma; 29.3% in the assay with SW-620 colon; 15.3% in the assay with MCF7 breast; 6.96% (active) in the assay on HCT-116 colon. Besides, the growth in the assay with HCC-2998 colon was 100%; in the assay on KM12 colon it was 66.6%.
Consider `Cc1nc(-c2ccc(Cl)cc2)ccc1NC(=O)Nc1cccc(C(F)(F)F)c1`, for which the growth was 87.5% in the assay on T-47D breast; 98.6% in the assay with BT-549 breast; 103% with MDA-MB-435 melanoma; 89.6% with SW-620 colon; 81% in the assay with MCF7 breast; 74.5% in the assay on HCT-116 colon. Also, the growth with HCC-2998 colon was 107%; in the assay on KM12 colon, 101%.
`Cc1[nH]c2ccc(F)cc2c1CCNC(=O)C1CCN(C(=O)c2ccc(-c3ccccc3)cc2)CC1`: the growth in the assay with T-47D breast is -32.2% (active); with BT-549 breast, 40.8%; in the assay with MDA-MB-435 melanoma it was 56.8%; in the assay with SW-620 colon, 69.3%; in the assay with MCF7 breast, 16.5%; in the assay on HCT-116 colon it was 32.5%. Besides, the growth in the assay on HCC-2998 colon is 57%; with KM12 colon, 43.3%.
For the compound `NC(=O)C1=C[C@H]2[C@H]3C=C[C@@]2(O)C(=O)O[C@@H]3O1`, the growth was 38.2% with T-47D breast; 64.2% with BT-549 breast; 36.9% in the assay on MDA-MB-435 melanoma; 40.3% in the assay on SW-620 colon; 21.6% in the assay with MCF7 breast; 18.4% in the assay with HCT-116 colon. The growth is 91.6% in the assay with HCC-2998 colon and 84.9% with KM12 colon.
`O=C(Nc1ccc(F)cc1)Nc1ccc(Cl)c([N+](=O)[O-])c1`: the growth is 6.68% (active) in the assay with T-47D breast; 42.4% in the assay with BT-549 breast; 21.1% in the assay with MDA-MB-435 melanoma; 19% in the assay with SW-620 colon; 7.97% (active) with MCF7 breast; 7.12% (active) in the assay on HCT-116 colon. Moreover, the growth in the assay on HCC-2998 colon was 20.2%; with KM12 colon it was 12.4%.
Turning to `OC(COc1ccccc1Cl)CN1CCN(c2ccc(Cl)cc2)CC1` (stereo not given), the growth with T-47D breast was 101%; in the assay with BT-549 breast, 89.9%; with MDA-MB-435 melanoma, 105%; in the assay with SW-620 colon, 108%; with MCF7 breast, 90.2%; with HCT-116 colon, 96.4%. Further, the values for the growth with HCC-2998 colon and in the assay on KM12 colon were 102% and 100%, respectively.
Take `Cc1ccc2nc(-c3ccc(-n4on4-c4ccc(/C=C/c5ccc(-n6on6-c6ccc(-c7nc8ccc(C)cc8s7)cc6)cc5S(=O)(=O)O)c(S(=O)(=O)O)c4)cc3)sc2c1`: the growth in the assay with T-47D breast is 95.5%; in the assay on BT-549 breast it was 114%; in the assay on MDA-MB-435 melanoma, 110%; in the assay with SW-620 colon it was 117%; in the assay on MCF7 breast, 110%; in the assay on HCT-116 colon, 103%. Also, the values for the growth in the assay with HCC-2998 colon and in the assay on KM12 colon were 107% and 103%, respectively.
With `O=[N+]([O-])c1ccc(NS(=O)(=O)c2ccccc2)c2ccccc12`, the growth in the assay on T-47D breast was 32%; with BT-549 breast it was 37.2%; with MDA-MB-435 melanoma, 36.8%; in the assay on SW-620 colon, 49.6%; in the assay on MCF7 breast, 42.3%; in the assay with HCT-116 colon, 44.6%. For the same compound, the growth in the assay with HCC-2998 colon is 36.7%; with KM12 colon, 40.1%.
Regarding `COc1ccc2c(c1)C(=O)/C(=C/c1cccc(OCC(=O)c3ccccc3)c1)O2`, the growth was -31.7% (active) in the assay on T-47D breast; -15.9% (active) with BT-549 breast; 38% in the assay with MDA-MB-435 melanoma; -82.7% (active) with SW-620 colon; 32% in the assay on MCF7 breast; 0.433% (active) in the assay on HCT-116 colon. Besides, the figures for the growth with HCC-2998 colon and with KM12 colon were -71.2% (active) and 71.7%, respectively.
`COc1ccccc1NC(=O)COc1ccc(/C=C2/Oc3cc4occc4c(OC)c3C2=O)cc1OC`: the growth is 86.4% in the assay on T-47D breast; 93% with BT-549 breast; 107% with MDA-MB-435 melanoma; 111% with SW-620 colon; 99.4% in the assay with MCF7 breast; 102% with HCT-116 colon. Moreover, the growth in the assay with HCC-2998 colon was 106%; in the assay with KM12 colon it was 97.8%.
`C=C1C(=O)O[C@H]2[C@H]1CC/C(COC(=O)c1ccc(Cl)nc1)=C\CC[C@@]1(C)O[C@@H]21`: the growth was -31.1% (active) in the assay on T-47D breast; 10.3% with BT-549 breast; 14.6% with MDA-MB-435 melanoma; -45.2% (active) in the assay with SW-620 colon; 7.96% (active) in the assay on MCF7 breast; -80.6% (active) with HCT-116 colon. Also, the growth is 95.5% in the assay on HCC-2998 colon and 82.8% in the assay on KM12 colon.

Values taken from PubChem BioAssay (NCI).
